IDH1 R132H inh: qHTS for Inhibitors of mutant isocitrate dehydrogenase 1 (IDH1): qHTS | Isocitrate dehydrogenase [NADP] cytoplasmic (Homo sapiens), O75874 | hit rate 0.093% among 390,000 | Potency, µM (doses to about 76.6 µM), for inactives: at the top dose activity change, negative = inhibition, most hits filed as inhibitors | AID 602179, 2012 | IDH1-R132H enzyme, NADPH consumption, diaphorase/resazurin fluorescence; note: potency is the fitted concentration of half-maximal effect; % is set by controls: 0 for no effect and ±100 for the full control effect; nearly all actives have a fitted effect of over 65% in size
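IDH1-R132H (0.5 ug/mL dispensed) in pH 7.5 Tris buffer was preincubated 30 min with compound, then given a substrate mix of 0.016 mM NADPH and 2 mM alpha-KG for 80 min at room temperature; remaining NADPH was read by diaphorase/resazurin fluorescence.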
rTrxR1 inhibitor: qHTS Assay for Inhibitors of Mammalian Selenoprotein Thioredoxin Reductase 1 (TrxR1): qHTS; Thioredoxin reductase 1, cytoplasmic (Rattus norvegicus), O89049; recombinant rTrxR1, NADPH fluorescence consumption, selenite substrate; Potency, µM (doses to about 114 µM), inactives show at the top dose activity change, negative = inhibition, actives largely listed as inhibitors; hit rate 1% among 390,000; AID 588453, 2011; note: potency is the fitted concentration of half-maximal effect; % is set by controls: 0 for no effect and ±100 for the full control effect; nearly all actives have a fitted effect of over 65% in size
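Rat TrxR1 (90 nM in the dispensed reagent) was pre-reduced with 400 uM NADPH for 5 min at room temperature, then incubated with compound for 15 min. After 400 uM selenite was added, NADPH fluorescence (Ex 340/Em 450 nm) was followed for 8 min.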
VDR inhibitor: Inhibitors of the vitamin D receptor (VDR): qHTS; Vitamin D3 receptor (Homo sapiens), P11473; VDR-SRC2-3 peptide fluorescence polarization, 2 h; Potency, µM, without a hit: max response, negative = inhibition, usual class: inhibitors; hit rate 0.93% among 400,000; note: potency is the fitted concentration of half-maximal effect; % is set by controls: 0 for no effect and ±100 for the full control effect
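The screen uses fluorescence polarization to detect compounds that interfere with recruitment of the SRC2-3 coactivator peptide to VDR; plates are read after 2 h at room temperature.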
PLK1 PBD inh: qHTS for Inhibitors of PLK1-PDB (polo-like kinase 1 - polo-box domain): Primary Screen. Plk1 PBD binding of FITC phosphopeptide, fluorescence polarization. Serine/threonine-protein kinase PLK1 (Homo sapiens), P53350. Potency, µM, for inactives: max response, negative = inhibition, usual class: inhibitors. hit rate 2.8% among 360,000; note: potency is the fitted concentration of half-maximal effect; series mostly up to about 57 µM; % is set by controls: 0 for no effect and ±100 for the full control effect; nearly all actives have a fitted effect of over 65% in size
Target sequence (P53350 whole entry, looked up, the tested form may be a part): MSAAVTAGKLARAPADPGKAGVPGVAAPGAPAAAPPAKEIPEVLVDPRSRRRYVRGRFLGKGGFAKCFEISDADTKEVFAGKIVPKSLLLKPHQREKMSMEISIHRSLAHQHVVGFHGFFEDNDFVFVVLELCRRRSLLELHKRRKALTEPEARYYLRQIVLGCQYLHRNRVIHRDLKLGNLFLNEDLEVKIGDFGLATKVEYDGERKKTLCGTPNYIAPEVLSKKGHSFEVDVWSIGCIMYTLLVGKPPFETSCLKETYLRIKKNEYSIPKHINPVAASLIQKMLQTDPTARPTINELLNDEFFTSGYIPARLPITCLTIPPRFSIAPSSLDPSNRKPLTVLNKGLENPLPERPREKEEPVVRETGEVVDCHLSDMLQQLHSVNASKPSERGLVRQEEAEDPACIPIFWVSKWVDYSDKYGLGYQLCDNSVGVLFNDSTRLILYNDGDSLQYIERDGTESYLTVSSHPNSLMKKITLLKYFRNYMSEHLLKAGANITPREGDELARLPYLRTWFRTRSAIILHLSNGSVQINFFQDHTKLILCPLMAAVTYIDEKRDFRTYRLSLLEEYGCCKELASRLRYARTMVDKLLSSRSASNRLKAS
TrxR1 substrate: qHTS Assay for Substrates of Mammalian Selenoprotein Thioredoxin Reductase 1 (TrxR1): qHTS; purified TrxR1 substrate turnover, NADPH consumption readout; AID 588456, 2011; Thioredoxin reductase 1, cytoplasmic (Rattus norvegicus), O89049; hit rate 0.01% among 390,000; Potency, µM (titrated, usually from 114 µM), without a hit: at the top dose activity change, negative = substrate turnover; note: potency is the fitted concentration of half-maximal effect; % is set by controls: 0 for no effect and ±100 for the full control effect; nearly all actives have a fitted effect of over 50% in size
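Rat TrxR1, dispensed at 90 nM, was prereduced with 400 uM NADPH (final) for 5 min at ~22 deg C, then incubated with compound 15 min before 400 uM selenite. A first-read NADPH fluorescence drop versus no-compound background flagged substrates.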
Sfp PPTase inh: qHTS Assay for Inhibitors of Bacillus subtilis Sfp phosphopantetheinyl transferase (PPTase); AID 1490, 2009; hit rate 3.5% among 310,000; Potency, µM, inactives show largest response in the series, negative = inhibition, hits mostly inhibitors; Biochemical Sfp PPTase activity, qHTS;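 note: the enzyme is Sfp with the accession as filed and its product quenches rhodamine fluorescence; potency is the fitted concentration of half-maximal effect; 0% = enzyme reaction without inhibitor and -100% = no enzyme wells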
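Reaction rates are the 30-min fluorescence difference (ex 525, em 598 nm) in wells containing 15 nM Sfp, 5 uM rhodamine-CoA and 12.5 uM BHQ-2-YbbR at pH 7.6 with 10 mM MgCl2.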
IDH1 autofl: qHTS for Inhibitors of mutant isocitrate dehydrogenase 1 (IDH1): Cherrypicks Autofluorescence Interference; shares compounds with IDH1 R132H inh; Resorufin detection reagent fluorescence interference, cell-free; inhibition of signal, % at 51.2 µM; 750 tested, under 10 active; AID 623980, 2012;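 note: 0% = wells with normal resorufin and full inhibition = wells lacking resorufin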
IDH1 WT: qHTS for Inhibitors of mutant isocitrate dehydrogenase 1 (IDH1): Cherrypicks in WT IDH1; shares compounds with IDH1 R132H inh; WT IDH1 enzyme, NADPH diaphorase/resazurin fluorescence; Potency, µM (series often up to 115 µM), for the others: top-dose activity change, negative = inhibition, hits mostly inhibitors; hit rate 9% among 750;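 note: potency is the fitted concentration of half-maximal effect; 0% = full WT IDH1 enzyme control and full inhibition = no enzyme wells; nearly all actives have a fitted effect of over 55% in size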
IDH1 R132H conf: qHTS for Inhibitors of mutant isocitrate dehydrogenase 1 (IDH1): Confirmation of Cherrypicks; AID 624002, 2012; Potency, µM (highest dose often 76.6 µM), without a hit: at the highest dose activity change, negative = inhibition, usual class: inhibitors; IDH1 R132H enzyme, NADPH diaphorase/resazurin fluorescence; shares compounds with IDH1 R132H inh; hit rate 83% among 750; note: potency is the fitted concentration of half-maximal effect; nearly all actives have a fitted effect of over 50% in size
The depositor's hits bear a star; [ ] = remark or other dose. Only some compounds are listed: those with a hit (about 5.2% of all), similar ones and a draw of the others. Calls come from the whole dose curve; as a rule, active = well fitted curve in the direction sought with a large enough effect; inconclusive = small, poorly fitted or top-dose-only effect, or another doubt; inactive = no such curve, though single readings can be large; an effect the other way counts as inactive or inconclusive.

What do the screens show for `CC1CN(C(=O)c2ccc(NS(=O)(=O)c3ccc(C(C)(C)C)cc3)cc2)CC(C)O1` (stereo not drawn)?
IDH1 R132H inh: inconclusive; rTrxR1 inhibitor: 10%; VDR inhibitor: 0%; PLK1 PBD inh: 1%; TrxR1 substrate: 7%; Sfp PPTase inh: 0%; IDH1 autofl: -9; IDH1 WT: 7%; IDH1 R132H conf: 35µM*

Results for COc1ccc(-c2nc3c(c4c2CC(C)OC4)CN(CCC(C)C)CC3)cc1 (stereo not drawn) ?
Sfp PPTase inh: 12%

What do the screens show for `COc1cc(C2c3c(-c4ccccc4O)n[nH]c3C(=O)N2CCO)ccc1OCC(C)C` (stereo not drawn)?
IDH1 R132H inh: -27%; rTrxR1 inhibitor: 8%; VDR inhibitor: 12%; TrxR1 substrate: 1%

How did Cn1c(SCC(=O)N/N=C/C=C\c2ccco2)nc2ccccc21 do in these assays?
IDH1 R132H inh: 2%; rTrxR1 inhibitor: inconclusive; VDR inhibitor: -23%; PLK1 PBD inh: inconclusive; TrxR1 substrate: -12%; Sfp PPTase inh: -65%

What do the screens show for `CC(C)c1ccc(C2c3c(-c4ccccc4O)n[nH]c3C(=O)N2Cc2ccncc2)cc1` (stereo not drawn)?
IDH1 R132H inh: 16µM*; rTrxR1 inhibitor: 24%; VDR inhibitor: 4%; TrxR1 substrate: -1%; IDH1 autofl: -14; IDH1 WT: -4%; IDH1 R132H conf: 22µM*

Results for O=C(Nc1ccc(C(=O)N2CCOCC2)cc1)C1CC1 ?
IDH1 R132H inh: 24%; rTrxR1 inhibitor: 14%; VDR inhibitor: -14%; PLK1 PBD inh: -6%; TrxR1 substrate: 5%

How did CCOc1ccc(CC(=O)NCc2ccc3c(c2)CCN3C(=O)c2ccccc2)cc1OCC do in these assays?
IDH1 R132H inh: -18%; rTrxR1 inhibitor: 3%[57.1 µM]; VDR inhibitor: -2%; TrxR1 substrate: -3%[57.1 µM]

Results for C/C(=N\NC(=O)c1ccc2c(c1)OCO2)c1ccc2c(c1)OCO2 ?
IDH1 R132H inh: 7%; rTrxR1 inhibitor: 8%; VDR inhibitor: -19%; PLK1 PBD inh: -7%; TrxR1 substrate: -7%; Sfp PPTase inh: 12%

How did O=C(O)CCn1c(=O)n(CCC(=O)O)c(=O)n(CCC(=O)O)c1=O do in these assays?
IDH1 R132H inh: inconclusive; rTrxR1 inhibitor: -1%[57.1 µM]; VDR inhibitor: -6%; PLK1 PBD inh: -9%; TrxR1 substrate: 0%[57.1 µM]; Sfp PPTase inh: 15%; IDH1 autofl: 3; IDH1 WT: 5%; IDH1 R132H conf: -4%

Results for N#CC(C#N)=C1C(=O)N(CCN2CCOCC2)c2ccccc21 ?
IDH1 R132H inh: inconclusive; rTrxR1 inhibitor: -60%; VDR inhibitor: inconclusive; PLK1 PBD inh: inconclusive; TrxR1 substrate: -4%[57.1 µM]; Sfp PPTase inh: -13%; IDH1 autofl: 4; IDH1 WT: 17%; IDH1 R132H conf: 45µM*

How did C=CCOc1ccc(Br)cc1/C=C1/SC(=Nc2ccc(C(=O)O)cc2)NC1=O do in these assays?
IDH1 R132H inh: 52µM*; rTrxR1 inhibitor: inconclusive; VDR inhibitor: -15%; PLK1 PBD inh: 21µM*; TrxR1 substrate: 0%; Sfp PPTase inh: -20%; IDH1 autofl: 9; IDH1 WT: 71µM*; IDH1 R132H conf: 28µM*

Results for O=C1C(=O)N(CCCn2ccnc2)C(c2ccc(Br)cc2)/C1=C(\O)c1ccc2c(c1)OCCO2 (stereo not drawn) ?
IDH1 R132H inh: -11%; rTrxR1 inhibitor: 17%; VDR inhibitor: -3%; PLK1 PBD inh: -19%; TrxR1 substrate: -5%; Sfp PPTase inh: 8%

Results for CCc1cccc(C)c1Nc1c(-c2ccc(F)cc2)nc2sccn12 ?
IDH1 R132H inh: 40µM*; rTrxR1 inhibitor: 8%; VDR inhibitor: -14%; TrxR1 substrate: 5%; IDH1 autofl: 3; IDH1 WT: 7%; IDH1 R132H conf: 14µM*

What do the screens show for `COC(=O)CC1Oc2cc3oc4c(c3cc2O1)C(=O)CC(C)(C)C4` (stereo not drawn)?
Sfp PPTase inh: -14%

Results for C=CCn1c(SCc2nc3sc(C(=O)O)c(C)c3c(=O)[nH]2)nnc1-c1ccc(C(C)(C)C)cc1 ?
IDH1 R132H inh: inconclusive; rTrxR1 inhibitor: 7%; VDR inhibitor: -10%; PLK1 PBD inh: -23%; TrxR1 substrate: -2%; Sfp PPTase inh: 28µM*; IDH1 autofl: -5; IDH1 WT: 2%; IDH1 R132H conf: 22µM*

Results for COc1ccccc1N1CCN(S(=O)(=O)CCNC(=O)C(C)Oc2ccccc2)CC1 (stereo not drawn) ?
IDH1 R132H inh: 5%; PLK1 PBD inh: -3%

High-throughput results: PubChem, National Center for Advancing Translational Sciences (NCATS)
